Reference: doi:10.1101/2024.03.05.583629

The sequences below were run against pT7_6His-AlfaTag-HOXD13 (human, UniProt P35453 263-343) (assay: PADIT-seq). Conditions: dsDNA, one strand shown.
Sequence of pT7_6His-AlfaTag-HOXD13 (P35453 263-343): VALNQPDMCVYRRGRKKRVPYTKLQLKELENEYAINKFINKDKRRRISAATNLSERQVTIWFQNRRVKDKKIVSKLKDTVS

| Sequence | binding signal [log2FC] |
| --- | --- |
| CTCGAGGATATCAAGATCTGGCCTCGGCCGAGTAAAAGGAACCTCTAGCTAGCCGACTCACTATAGGGATAATCGCCCTGAGCAAAGACC | 0.186 ± 0.114 |
| CTCGAGGATATCAAGATCTGGCCTCGGCGAAGTAAAAGGAACCTCTAGCTAGCCGACTCACTATAGGGATAATCGCCCTGAGCAAAGACC | 0.136 ± 0.0787 |
| CTCGAGGATATCAAGATCTGGCCTCGGCTTGCTAAAAGGAACCTCTAGCTAGCCGACTCACTATAGGGATAATCGCCCTGAGCAAAGACC | -0.271 ± 0.11 |
| CTCGAGGATATCAAGATCTGGCCTCGGCGCGCTAAAAGGAACCTCTAGCTAGCCGACTCACTATAGGGATAATCGCCCTGAGCAAAGACC | -0.366 ± 0.0916 |
| CTCGAGGATATCAAGATCTGGCCTCGGCCTTTTAGTAGGAACCTCTAGCTAGCCGACTCACTATAGGGATAATCGCCCTGAGCAAAGACC | 1.19 ± 0.0808 |
| CTCGAGGATATCAAGATCTGGCCTCGGCTTTTTATGGGGAACCTCTAGCTAGCCGACTCACTATAGGGATAATCGCCCTGAGCAAAGACC | 3.53 ± 0.0874 |
| CTCGAGGATATCAAGATCTGGCCTCGGCATTTTAGTCGGAACCTCTAGCTAGCCGACTCACTATAGGGATAATCGCCCTGAGCAAAGACC | -0.427 ± 0.127 |
| CTCGAGGATATCAAGATCTGGCCTCGGCTTTCCACGCGGAACCTCTAGCTAGCCGACTCACTATAGGGATAATCGCCCTGAGCAAAGACC | -0.793 ± 0.11 |
| CTCGAGGATATCAAGATCTGGCCTCGGCGTACTAAAAGGAACCTCTAGCTAGCCGACTCACTATAGGGATAATCGCCCTGAGCAAAGACC | 0.47 ± 0.0814 |
| CTCGAGGATATCAAGATCTGGCCTCGGCGTTTTAGCGGGAACCTCTAGCTAGCCGACTCACTATAGGGATAATCGCCCTGAGCAAAGACC | -0.00405 ± 0.124 |
